# For part of these data: Measured potencies and affinities stand elsewhere. Active and inactive are the calls of the source. Unless noted, how the calls were made is not given here.
# Assays:
# [1] = biological target: Cell division control protein 42 homolog (Homo sapiens) (UniProt P60953); assay: activated mutant Cdc42 GTP-binding inhibitors, dose response, biochemical, multiplex bead flow cytometry, Bodipy-FL-GTP (AID 1333;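 active means fitted half-maximal concentration within the tested dose range, moderate curve steepness, a statistically real signal drop, and little compound fluorescence or tag-binding interference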)
# [2] = biological target: Cell division control protein 42 homolog (Homo sapiens) (UniProt P60953); assay: wildtype Cdc42 GTP-binding inhibitors, dose response, biochemical, multiplex bead flow cytometry, Bodipy-FL-GTP (AID 1334;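 active means fitted half-maximal concentration within the tested range, moderate curve steepness, significant signal drop, and little compound fluorescence or bead-linkage interference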); conditions: bead-based flow cytometry, Bodipy-FL-GTP binding to GST-Cdc42; at 100 µM (top of the series) unless noted
# [3] = biological target: GTPase HRas (Homo sapiens) (UniProt P01112); assay: inhibitors of GTP binding to wildtype Ras, dose response, biochemical, multiplex bead flow cytometry (AID 1335;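 active means fitted half-maximal concentration within 10 nM to 100 µM, steepness 0.5 to 2, significant signal drop, low assay interference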); conditions: bead-based flow cytometry, Bodipy-GTP binding to GST-Ras; at 100 µM (top of the series) unless noted
# [4] = system: Ras-related protein Rab-7a (dog), GTP binding; assay: Rab7 GTP binding inhibitors, potency, dose response, biochemical, wildtype, multiplex bead flow cytometry (AID 1336)
# [5] = biological target: Ras-related C3 botulinum toxin substrate 1 (Homo sapiens) (UniProt P63000); assay: wildtype Rac1 GTP binding inhibitors, dose response, biochemical, multiplex bead flow cytometry (AID 1340;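 active means dose curve with midpoint inside tested range, moderate steepness, plateau gap beyond fit error, low compound glow and bead-link interference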); conditions: GST-Rac1 beads, Bodipy-FL-GTP binding; at 100 µM (top of the series) unless noted
# [6] = biological target: GTPase HRas (Homo sapiens) (UniProt P01112); assay: activated Ras mutant GTP binding inhibitors, dose response, biochemical, multiplex bead flow cytometry (AID 1341;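 active means dose-response curve with midpoint inside the tested range, moderate steepness, significant amplitude and little compound fluorescence or bead-attachment interference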;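 further: GST-tagged constitutively activated Ras mutant immobilized on beads and multiplexed with other GTPases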)
# Sequence of GTPase HRas (Homo sapiens) (P01112 whole entry, looked up): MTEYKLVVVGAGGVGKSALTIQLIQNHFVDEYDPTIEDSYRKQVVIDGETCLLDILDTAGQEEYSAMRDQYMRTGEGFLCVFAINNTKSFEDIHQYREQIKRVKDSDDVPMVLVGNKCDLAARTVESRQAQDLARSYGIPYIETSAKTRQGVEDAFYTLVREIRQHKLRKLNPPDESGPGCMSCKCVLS
# Sequence of Cell division control protein 42 homolog (Homo sapiens) (P60953 whole entry, looked up): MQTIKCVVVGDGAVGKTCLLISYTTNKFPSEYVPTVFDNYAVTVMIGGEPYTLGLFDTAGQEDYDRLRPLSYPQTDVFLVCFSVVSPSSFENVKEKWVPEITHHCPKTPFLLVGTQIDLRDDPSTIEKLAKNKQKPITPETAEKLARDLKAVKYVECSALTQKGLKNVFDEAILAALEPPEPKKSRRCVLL
Compound,outcome [1],"fluorescence, percent of control (lower = inhibition) [2]","GTP binding, percent of control [3]",outcome [4],"GTP binding signal, raw median fluorescence (lower = inhibition) (MCF (arbitrary fluorescence units)) [5]",outcome [6]
O=C(O)CSc1nc2ccccc2n1CCOc1ccccc1F,inactive,58.4%,90.3%,inactive,37.2,inactive
CN(C)/C=C(\C#N)C(N)=C(C#N)C#N,inactive,38.1%,82.8%,inactive,259,inactive
CCOc1cc(/C=N/Nc2nncc(-c3ccccc3)n2)ccc1O,inactive,37.4%,75.5%,inactive,160,inactive
Cc1ccc(-n2nc3c(=S)[nH]nc(C)c3c2C)cc1,inactive,54.7%,66.3%,inactive,201,inactive
O=C(O)c1ccccc1OCc1ccccc1Br,inactive,84.6%,98%,inactive,65.5,inactive
CC(C)(C)OC(=O)N[C@@H](Cc1ccccc1)c1nnc(S(=O)(=O)Cc2cccc(F)c2)o1,inactive,33%,77%,inactive,260,inactive
Cc1ccc(Nc2c(F)c(F)c(F)c(F)c2C(=O)O)c(C)c1,inactive,92.8%,109%,inactive,75.2,inactive
Cc1ccc(C(=O)O)c(OCc2ccccc2C)c1,inactive,62.4%,208%,inactive,59.3,inactive
CCOc1cc(/C=C2/SC(=S)NC2=O)ccc1OC(=O)c1ccco1,inactive,33.4%,83.7%,inactive,208,inactive
O=C(Cc1csc(Nc2nc(=S)[nH]c3ccccc23)n1)NCCCN1CCN(c2cccc(Cl)c2)CC1,inactive,34.3%,75.8%,inactive,192,inactive
O=C(O)/C=C/C(=O)Nc1cccnc1,inactive,50.8%,64.4%,inactive,200,inactive
Cc1cccc(C)c1CCOc1ncccc1C(=O)O,inactive,80.3%,251%,inactive,70.2,inactive
COc1ccc(-c2nn3c(-c4ccco4)nnc3s2)cc1OC,inactive,39.1%,132%,inactive,143,inactive
N#Cc1c(C(F)(F)F)cc(-c2ccc(Cl)cc2)[nH]c1=O,inactive,27.5%,66%,inactive,178,inactive
CCCOc1ccc(OCCSc2nc3ccccc3n2CC(=O)O)cc1,inactive,60.2%,87.7%,inactive,35.1,inactive
COc1cc2[nH]c(=S)nc(Nc3ccc(NC(C)=O)cc3)c2cc1OC,inactive,23.4%,52.2%,inactive,118,inactive
Cn1c(N/N=C/c2ccccc2)nc2sc3c(c2c1=O)CCC3,inactive,71.9%,117%,inactive,123,inactive
NC(=O)c1cc2nc(-c3ccco3)cc(C(F)(F)F)n2n1,inactive,29.6%,40.3%,inactive,91.8,inactive
O=S1(=O)N=C(N(CCO)/N=C/C=C/c2ccccc2)c2ccccc21,inactive,22.8%,35.3%,inactive,101,inactive
Cc1cc(C)n(Cc2n[nH]c(=S)n2Cc2ccccc2)n1,inactive,106%,189%,inactive,198,inactive
CC(C)(C)c1ccc(OCCn2cc(C(=O)O)c3ccccc32)cc1,inactive,57.9%,82.9%,inactive,30.4,inactive
Cc1cc2ccccn2c1C(=O)c1ccc(Cl)c([N+](=O)[O-])c1,inactive,38.8%,86.1%,inactive,216,inactive
COc1ccc(/C=N/NC(=O)c2ccncc2)cc1Cn1nc([N+](=O)[O-])c(Br)c1C,inactive,38.6%,75.7%,inactive,144,inactive
COc1cccc2cc(-c3ccnc(=S)[nH]3)oc12,inactive,33.3%,70.7%,inactive,140,inactive
Cn1cc([C@@H]2C[C@H]3CN(Cc4cccc(Cl)c4)C(=O)[C@]34CCCN24)c2ccccc21,inactive,61.3%,111%,inactive,276,inactive
Cc1cc(NCc2sc(C(=O)O)cc2C)ccc1Br,inactive,57.8%,81.7%,inactive,33.8,inactive
CC(C)N(C)NC(=S)Nc1ccccc1,inactive,53.9%,64.3%,inactive,210,inactive
COc1ccc(C2=Nn3c(nnc3-c3ccccn3)SC2)cc1OC,inactive,34%,44.4%,inactive,112,inactive
